# Experimental data as given in article PMC11006913.
# Changes are numbered by the printed parent chain.
# How the values were obtained:
# Test in all cases: PBM; 200 nM protein, PBS
# Settings in all cases: dsDNA, one strand shown
# [1] = biological target: T1, VENTX (Homo sapiens, UniProt O95231 78-163, R121Q)
# T1 sequence: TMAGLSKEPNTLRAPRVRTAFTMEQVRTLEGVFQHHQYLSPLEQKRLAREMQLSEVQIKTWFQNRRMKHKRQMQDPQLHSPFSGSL
# [2] = biological target: T2, VENTX (Homo sapiens, UniProt O95231 78-163)
# T2 sequence: T1 sequence with Q44R
# [3] = biological target: HOXC10 (Homo sapiens, UniProt Q9NYD6 254-340)
# Chain of HOXC10 (Homo sapiens, UniProt Q9NYD6 254-340) (Q9NYD6 254-340): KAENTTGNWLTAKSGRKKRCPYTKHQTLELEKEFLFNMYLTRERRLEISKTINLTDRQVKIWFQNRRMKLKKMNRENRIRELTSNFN
# [4] = biological target: T3, VENTX (Homo sapiens, UniProt O95231 78-163, Y115F)
# T3 sequence: T1 sequence with Y38F, Q44R
# [5] = biological target: ALX1 (Homo sapiens, UniProt Q15699 118-204, L144V)
# Chain of ALX1 (Homo sapiens, UniProt Q15699 118-204, L144V) (Q15699 118-204 L144V): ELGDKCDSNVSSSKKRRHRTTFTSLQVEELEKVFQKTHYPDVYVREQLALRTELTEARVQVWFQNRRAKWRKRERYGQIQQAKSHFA
# [6] = biological target: ALX3 (Homo sapiens, UniProt O95076 139-225, N203Q)
# Chain of ALX3 (Homo sapiens, UniProt O95076 139-225, N203Q) (O95076 139-225 N203Q): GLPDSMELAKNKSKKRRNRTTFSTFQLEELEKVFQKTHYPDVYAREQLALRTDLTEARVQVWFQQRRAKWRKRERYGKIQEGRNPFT
# [7] = biological target: ALX1 (Homo sapiens, UniProt Q15699 118-204, L144R)
# Chain of ALX1 (Homo sapiens, UniProt Q15699 118-204, L144R) (Q15699 118-204 L144R): as the sequence (Q15699 118-204 L144V) above, with V27R counted along it
# [8] = biological target: HOXC10 (Homo sapiens, UniProt Q9NYD6 254-340, K271E)
# Chain of HOXC10 (Homo sapiens, UniProt Q9NYD6 254-340, K271E) (Q9NYD6 254-340 K271E): as the sequence (Q9NYD6 254-340) above, with K18E counted along it
# [9] = biological target: ALX3 (Homo sapiens, UniProt O95076 139-225)
# Chain of ALX3 (Homo sapiens, UniProt O95076 139-225) (O95076 139-225): as the sequence (O95076 139-225 N203Q) above, with Q65N counted along it
# [10] = biological target: ALX3 (Homo sapiens, UniProt O95076 139-225, L168Q)
# Chain of ALX3 (Homo sapiens, UniProt O95076 139-225, L168Q) (O95076 139-225 L168Q): as the sequence (O95076 139-225 N203Q) above, with L30Q, Q65N counted along it
# [11] = biological target: ALX3 (Homo sapiens, UniProt O95076 139-225, L168V)
# Chain of ALX3 (Homo sapiens, UniProt O95076 139-225, L168V) (O95076 139-225 L168V): as the sequence (O95076 139-225 N203Q) above, with L30V, Q65N counted along it
# [12] = biological target: ALX1 (Homo sapiens, UniProt Q15699 118-204)
# Chain of ALX1 (Homo sapiens, UniProt Q15699 118-204) (Q15699 118-204): as the sequence (Q15699 118-204 L144V) above, with V27L counted along it
# [13] = biological target: ALX3 (Homo sapiens, UniProt O95076 139-225, N203S)
# Chain of ALX3 (Homo sapiens, UniProt O95076 139-225, N203S) (O95076 139-225 N203S): as the sequence (O95076 139-225 N203Q) above, with Q65S counted along it
# [14] = biological target: HOXA7 (Homo sapiens, UniProt P31268 116-202)
# Chain of HOXA7 (Homo sapiens, UniProt P31268 116-202) (P31268 116-202): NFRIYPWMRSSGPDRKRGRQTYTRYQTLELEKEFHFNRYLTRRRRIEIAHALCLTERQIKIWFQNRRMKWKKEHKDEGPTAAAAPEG
# [15] = biological target: HOXB6 (Homo sapiens, UniProt P17509 132-218, K202E)
# Chain of HOXB6 (Homo sapiens, UniProt P17509 132-218, K202E) (P17509 132-218 K202E): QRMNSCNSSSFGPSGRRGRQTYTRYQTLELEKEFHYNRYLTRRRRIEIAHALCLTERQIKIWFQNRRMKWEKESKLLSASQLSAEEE
# [16] = biological target: HOXA2 (Homo sapiens, UniProt O43364 129-215, R185K)
# Chain of HOXA2 (Homo sapiens, UniProt O43364 129-215, R185K) (O43364 129-215 R185K): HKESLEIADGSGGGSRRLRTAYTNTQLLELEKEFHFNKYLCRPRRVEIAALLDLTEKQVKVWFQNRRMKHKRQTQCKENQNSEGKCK
# [17] = biological target: VAX1 (Homo sapiens, UniProt Q5SQQ9 86-172)
# Chain of VAX1 (Homo sapiens, UniProt Q5SQQ9 86-172) (Q5SQQ9 86-172): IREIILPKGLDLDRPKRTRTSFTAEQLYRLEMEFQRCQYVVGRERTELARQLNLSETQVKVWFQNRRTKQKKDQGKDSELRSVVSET
# [18] = biological target: VAX1 (Homo sapiens, UniProt Q5SQQ9 86-172, T142I)
# Chain of VAX1 (Homo sapiens, UniProt Q5SQQ9 86-172, T142I) (Q5SQQ9 86-172 T142I): as the sequence (Q5SQQ9 86-172) above, with T57I counted along it
# [19] = biological target: HOXA7 (Homo sapiens, UniProt P31268 116-202, W177C)
# Chain of HOXA7 (Homo sapiens, UniProt P31268 116-202, W177C) (P31268 116-202 W177C): as the sequence (P31268 116-202) above, with W62C counted along it
# [20] = biological target: VAX1 (Homo sapiens, UniProt Q5SQQ9 86-172, K157R)
# Chain of VAX1 (Homo sapiens, UniProt Q5SQQ9 86-172, K157R) (Q5SQQ9 86-172 K157R): as the sequence (Q5SQQ9 86-172) above, with K72R counted along it
# [21] = biological target: HOXB6 (Homo sapiens, UniProt P17509 132-218)
# Chain of HOXB6 (Homo sapiens, UniProt P17509 132-218) (P17509 132-218): as the sequence (P17509 132-218 K202E) above, with E71K counted along it
# [22] = biological target: T4, PAX4 (Homo sapiens, UniProt O43316 9-242, R200K)
# T4 sequence: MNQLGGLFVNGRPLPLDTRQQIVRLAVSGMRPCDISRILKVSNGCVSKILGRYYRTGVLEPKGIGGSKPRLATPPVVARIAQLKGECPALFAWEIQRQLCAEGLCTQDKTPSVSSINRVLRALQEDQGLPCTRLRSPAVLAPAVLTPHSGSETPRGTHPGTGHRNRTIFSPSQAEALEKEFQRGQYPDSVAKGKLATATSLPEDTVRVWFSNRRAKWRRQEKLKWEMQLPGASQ
# [23] = biological target: T5, PAX4 (Homo sapiens, UniProt O43316 9-242)
# T5 sequence: T4 sequence with K192R
# [24] = biological target: T6, NKX2-6 (Homo sapiens, UniProt A6NCS4 118-204, R150C)
# T6 sequence: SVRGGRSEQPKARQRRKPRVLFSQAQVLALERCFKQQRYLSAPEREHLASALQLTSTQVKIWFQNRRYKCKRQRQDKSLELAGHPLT
# [25] = biological target: T7, PAX4 (Homo sapiens, UniProt O43316 9-242, R200Q)
# T7 sequence: T4 sequence with K192Q
# [26] = biological target: T8, PAX4 (Homo sapiens, UniProt O43316 9-242, F177V)
# T8 sequence: T4 sequence with F169V, K192R
# [27] = biological target: T9, PAX4 (Homo sapiens, UniProt O43316 9-242, F177Y)
# T9 sequence: T4 sequence with F169Y, K192R
# [28] = biological target: T10, PAX4 (Homo sapiens, UniProt O43316 9-242, R227W)
# T10 sequence: T4 sequence with K192R, R219W
# [29] = biological target: HOXA2 (Homo sapiens, UniProt O43364 129-215, R185T)
# Chain of HOXA2 (Homo sapiens, UniProt O43364 129-215, R185T) (O43364 129-215 R185T): as the sequence (O43364 129-215 R185K) above, with K57T counted along it
# [30] = biological target: HOXA2 (Homo sapiens, UniProt O43364 129-215, Y150S)
# Chain of HOXA2 (Homo sapiens, UniProt O43364 129-215, Y150S) (O43364 129-215 Y150S): as the sequence (O43364 129-215 R185K) above, with Y22S, K57R counted along it
# [31] = biological target: HOXA2 (Homo sapiens, UniProt O43364 129-215)
# Chain of HOXA2 (Homo sapiens, UniProt O43364 129-215) (O43364 129-215): as the sequence (O43364 129-215 R185K) above, with K57R counted along it
# [32] = biological target: HOXB9 (Homo sapiens, UniProt P17482 171-250)
# Chain of HOXB9 (Homo sapiens, UniProt P17482 171-250) (P17482 171-250): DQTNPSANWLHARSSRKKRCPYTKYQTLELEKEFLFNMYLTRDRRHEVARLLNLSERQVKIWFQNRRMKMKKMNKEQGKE
# [33] = biological target: HOXB9 (Homo sapiens, UniProt P17482 171-250, R186Q)
# Chain of HOXB9 (Homo sapiens, UniProt P17482 171-250, R186Q) (P17482 171-250 R186Q): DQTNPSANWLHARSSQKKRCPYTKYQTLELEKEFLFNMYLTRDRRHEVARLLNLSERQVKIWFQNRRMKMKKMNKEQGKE
sequence,measurement,setting,value
AATAACAC,binding signal,[1],"9.57 upbm affinity estimate (log intensity, higher = more binding, comparable within an allelic series)"
same,binding signal,[2],"9.93 upbm affinity estimate (log intensity, higher = more binding, comparable within an allelic series)"
CTGGCGCA,binding signal,[1],"8.11 upbm affinity estimate (log intensity, higher = more binding, comparable within an allelic series)"
same,binding signal,[2],"8.09 upbm affinity estimate (log intensity, higher = more binding, comparable within an allelic series)"
same,binding signal,[3],"9.99 upbm affinity estimate (log intensity, higher = more binding, comparable within an allelic series)"
same,binding signal,[4],"8.2 upbm affinity estimate (log intensity, higher = more binding, comparable within an allelic series)"
same,binding signal,[5],"6.29 upbm affinity estimate (log intensity, higher = more binding, comparable within an allelic series)"
same,binding signal,[6],"7.76 upbm affinity estimate (log intensity, higher = more binding, comparable within an allelic series)"
same,binding signal,[7],"6.21 upbm affinity estimate (log intensity, higher = more binding, comparable within an allelic series)"
same,binding signal,[8],"10 upbm affinity estimate (log intensity, higher = more binding, comparable within an allelic series)"
same,binding signal,[9],"7.58 upbm affinity estimate (log intensity, higher = more binding, comparable within an allelic series)"
same,binding signal,[10],"7.71 upbm affinity estimate (log intensity, higher = more binding, comparable within an allelic series)"
same,binding signal,[11],"7.74 upbm affinity estimate (log intensity, higher = more binding, comparable within an allelic series)"
same,binding signal,[12],"6.24 upbm affinity estimate (log intensity, higher = more binding, comparable within an allelic series)"
same,binding signal,[13],"7.82 upbm affinity estimate (log intensity, higher = more binding, comparable within an allelic series)"
CGCATGCG,binding signal,[1],"8.34 upbm affinity estimate (log intensity, higher = more binding, comparable within an allelic series)"
same,binding signal,[2],"8.73 upbm affinity estimate (log intensity, higher = more binding, comparable within an allelic series)"
same,binding signal,[4],"8.4 upbm affinity estimate (log intensity, higher = more binding, comparable within an allelic series)"
GCCCATTA,binding signal,[1],"12.1 upbm affinity estimate (log intensity, higher = more binding, comparable within an allelic series)"
same,binding signal,[2],"13 upbm affinity estimate (log intensity, higher = more binding, comparable within an allelic series)"
same,binding signal,[14],"11.3 upbm affinity estimate (log intensity, higher = more binding, comparable within an allelic series)"
same,binding signal,[4],"11.8 upbm affinity estimate (log intensity, higher = more binding, comparable within an allelic series)"
same,binding signal,[15],"9.82 upbm affinity estimate (log intensity, higher = more binding, comparable within an allelic series)"
same,binding signal,[16],"13.1 upbm affinity estimate (log intensity, higher = more binding, comparable within an allelic series)"
same,binding signal,[17],"12.8 upbm affinity estimate (log intensity, higher = more binding, comparable within an allelic series)"
same,binding signal,[18],"12.2 upbm affinity estimate (log intensity, higher = more binding, comparable within an allelic series)"
same,binding signal,[19],"8.75 upbm affinity estimate (log intensity, higher = more binding, comparable within an allelic series)"
same,binding signal,[20],"12.5 upbm affinity estimate (log intensity, higher = more binding, comparable within an allelic series)"
same,binding signal,[21],"11.8 upbm affinity estimate (log intensity, higher = more binding, comparable within an allelic series)"
TAATGGGA,binding signal,[1],"11.5 upbm affinity estimate (log intensity, higher = more binding, comparable within an allelic series)"
same,binding signal,[2],"12.4 upbm affinity estimate (log intensity, higher = more binding, comparable within an allelic series)"
same,binding signal,[4],"11.3 upbm affinity estimate (log intensity, higher = more binding, comparable within an allelic series)"
CTACCCGC,binding signal,[1],"8.06 upbm affinity estimate (log intensity, higher = more binding, comparable within an allelic series)"
same,binding signal,[2],"8.07 upbm affinity estimate (log intensity, higher = more binding, comparable within an allelic series)"
same,binding signal,[4],"8.08 upbm affinity estimate (log intensity, higher = more binding, comparable within an allelic series)"
CGGCCCCA,binding signal,[1],"8.18 upbm affinity estimate (log intensity, higher = more binding, comparable within an allelic series)"
same,binding signal,[2],"8.34 upbm affinity estimate (log intensity, higher = more binding, comparable within an allelic series)"
same,binding signal,[22],"9.24 upbm affinity estimate (log intensity, higher = more binding, comparable within an allelic series)"
same,binding signal,[4],"8.08 upbm affinity estimate (log intensity, higher = more binding, comparable within an allelic series)"
same,binding signal,[23],"9.19 upbm affinity estimate (log intensity, higher = more binding, comparable within an allelic series)"
same,binding signal,[24],"9.36 upbm affinity estimate (log intensity, higher = more binding, comparable within an allelic series)"
same,binding signal,[25],"9.28 upbm affinity estimate (log intensity, higher = more binding, comparable within an allelic series)"
same,binding signal,[26],"9.21 upbm affinity estimate (log intensity, higher = more binding, comparable within an allelic series)"
same,binding signal,[27],"9.24 upbm affinity estimate (log intensity, higher = more binding, comparable within an allelic series)"
same,binding signal,[28],"9.25 upbm affinity estimate (log intensity, higher = more binding, comparable within an allelic series)"
CACTGGGG,binding signal,[1],"7.92 upbm affinity estimate (log intensity, higher = more binding, comparable within an allelic series)"
same,binding signal,[2],"7.73 upbm affinity estimate (log intensity, higher = more binding, comparable within an allelic series)"
same,binding signal,[3],"10 upbm affinity estimate (log intensity, higher = more binding, comparable within an allelic series)"
same,binding signal,[4],"7.93 upbm affinity estimate (log intensity, higher = more binding, comparable within an allelic series)"
same,binding signal,[29],"7.07 upbm affinity estimate (log intensity, higher = more binding, comparable within an allelic series)"
same,binding signal,[16],"10.1 upbm affinity estimate (log intensity, higher = more binding, comparable within an allelic series)"
same,binding signal,[8],"10 upbm affinity estimate (log intensity, higher = more binding, comparable within an allelic series)"
same,binding signal,[30],"10.4 upbm affinity estimate (log intensity, higher = more binding, comparable within an allelic series)"
same,binding signal,[31],"7.07 upbm affinity estimate (log intensity, higher = more binding, comparable within an allelic series)"
GCGGGTCC,binding signal,[1],"8.12 upbm affinity estimate (log intensity, higher = more binding, comparable within an allelic series)"
same,binding signal,[2],"8.25 upbm affinity estimate (log intensity, higher = more binding, comparable within an allelic series)"
same,binding signal,[3],"10 upbm affinity estimate (log intensity, higher = more binding, comparable within an allelic series)"
same,binding signal,[4],"8.16 upbm affinity estimate (log intensity, higher = more binding, comparable within an allelic series)"
same,binding signal,[8],"10 upbm affinity estimate (log intensity, higher = more binding, comparable within an allelic series)"
CGAGCCAC,binding signal,[1],"8.17 upbm affinity estimate (log intensity, higher = more binding, comparable within an allelic series)"
same,binding signal,[2],"8.51 upbm affinity estimate (log intensity, higher = more binding, comparable within an allelic series)"
same,binding signal,[4],"8.31 upbm affinity estimate (log intensity, higher = more binding, comparable within an allelic series)"
CGATTAAC,binding signal,[1],"11.4 upbm affinity estimate (log intensity, higher = more binding, comparable within an allelic series)"
same,binding signal,[2],"12.4 upbm affinity estimate (log intensity, higher = more binding, comparable within an allelic series)"
same,binding signal,[4],"11.3 upbm affinity estimate (log intensity, higher = more binding, comparable within an allelic series)"
AATCCATT,binding signal,[1],"10.1 upbm affinity estimate (log intensity, higher = more binding, comparable within an allelic series)"
same,binding signal,[2],"10.5 upbm affinity estimate (log intensity, higher = more binding, comparable within an allelic series)"
same,binding signal,[4],"9.94 upbm affinity estimate (log intensity, higher = more binding, comparable within an allelic series)"
CCGAATTA,binding signal,[1],"10.1 upbm affinity estimate (log intensity, higher = more binding, comparable within an allelic series)"
same,binding signal,[2],"10.6 upbm affinity estimate (log intensity, higher = more binding, comparable within an allelic series)"
same,binding signal,[22],"11.8 upbm affinity estimate (log intensity, higher = more binding, comparable within an allelic series)"
same,binding signal,[4],"9.98 upbm affinity estimate (log intensity, higher = more binding, comparable within an allelic series)"
same,binding signal,[23],"12.4 upbm affinity estimate (log intensity, higher = more binding, comparable within an allelic series)"
same,binding signal,[32],"10.1 upbm affinity estimate (log intensity, higher = more binding, comparable within an allelic series)"
same,binding signal,[25],"11.8 upbm affinity estimate (log intensity, higher = more binding, comparable within an allelic series)"
same,binding signal,[26],"10.4 upbm affinity estimate (log intensity, higher = more binding, comparable within an allelic series)"
same,binding signal,[27],"11.1 upbm affinity estimate (log intensity, higher = more binding, comparable within an allelic series)"
same,binding signal,[33],"10 upbm affinity estimate (log intensity, higher = more binding, comparable within an allelic series)"
same,binding signal,[28],"10.9 upbm affinity estimate (log intensity, higher = more binding, comparable within an allelic series)"
GGCCATTA,binding signal,[1],"11.6 upbm affinity estimate (log intensity, higher = more binding, comparable within an allelic series)"
same,binding signal,[2],"12.3 upbm affinity estimate (log intensity, higher = more binding, comparable within an allelic series)"
same,binding signal,[14],"11.2 upbm affinity estimate (log intensity, higher = more binding, comparable within an allelic series)"
same,binding signal,[4],"11.4 upbm affinity estimate (log intensity, higher = more binding, comparable within an allelic series)"
same,binding signal,[15],"9.75 upbm affinity estimate (log intensity, higher = more binding, comparable within an allelic series)"
same,binding signal,[19],"8.67 upbm affinity estimate (log intensity, higher = more binding, comparable within an allelic series)"
same,binding signal,[21],"11.8 upbm affinity estimate (log intensity, higher = more binding, comparable within an allelic series)"
